Sampled rows, rich in hits. Any-hit rate of the full collection: about 2.5%.
PK Bst – modulators of Bacillus stearothermophilus pyruvate kinase; purified pyruvate kinase, luminescence ATP production; ribose 5-phosphate activator present at AC10; Potency, µM; 51,000 compounds, 1.2% hits; AID 361; in the data active = potency below about 11 µM; inconclusive = mostly about 12 µM to 25 µM;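 the screen sought inhibitors and activators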;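 note: scaled between full activation by ribose 5 phosphate and full inhibition by luteolin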
FLuc inh – inhibitors of firefly luciferase. AID 411. purified firefly luciferase, luminescence, 8 min. Potency, µM (doses to about 57.1 µM), for the others: at the top dose activity change, negative = inhibition, usual class: inhibitors. P08659. 72,000 compounds, 2.2% hits; active = well fitted inhibition curve with a large enough effect; inconclusive = small, poorly fitted or top-dose-only effect; note: nearly all actives have a fitted effect of over 40% in size
Target sequence (P08659 whole entry, looked up): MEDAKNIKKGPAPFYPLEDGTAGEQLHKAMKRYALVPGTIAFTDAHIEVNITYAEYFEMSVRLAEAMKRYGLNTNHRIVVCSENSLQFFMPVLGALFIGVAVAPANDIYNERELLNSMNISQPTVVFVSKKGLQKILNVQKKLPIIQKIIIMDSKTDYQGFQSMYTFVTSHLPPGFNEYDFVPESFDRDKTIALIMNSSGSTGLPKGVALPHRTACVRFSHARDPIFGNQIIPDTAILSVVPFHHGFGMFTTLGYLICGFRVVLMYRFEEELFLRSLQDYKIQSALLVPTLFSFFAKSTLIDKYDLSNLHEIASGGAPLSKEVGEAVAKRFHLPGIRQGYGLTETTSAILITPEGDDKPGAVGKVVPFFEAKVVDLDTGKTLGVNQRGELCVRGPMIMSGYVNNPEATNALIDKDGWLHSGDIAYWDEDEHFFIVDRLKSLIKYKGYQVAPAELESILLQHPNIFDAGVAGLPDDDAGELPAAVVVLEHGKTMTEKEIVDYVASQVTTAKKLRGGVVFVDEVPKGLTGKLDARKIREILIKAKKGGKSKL
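Firefly luciferase (PKLight detection mix) with 10 uM ATP in pH 7.2 imidazole buffer (KCl, MgCl2, Tween 20, BSA). Compounds tested across a concentration series (qHTS). Luminescence read after 8 min at ambient temperature.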
The depositor's hits bear a star; [ ] = dose if it differs, or a comment. Unless noted, % is set by controls: 0 for no effect and ±100 for the full control effect; potency is the fitted concentration of half-maximal effect.

For N#C/C(C(N)=O)=c1/ccc2c(c1)N1C3=C(CCCC3)CC3CCCCC31N=2 (stereo not given) the results were FLuc inh 15.8µM*.
For COc1ccc2nc(N3CCCC3)c(C#N)cc2c1 the results were PK Bst >57 and FLuc inh -11.1%.
`O=C(c1cc(-c2ccccc2O)on1)N1CCc2ccccc2C1` gave FLuc inh -8.4%.
Screening O=C(c1cc(-c2ccccc2)nc2ccccc12)N1CCOCC1 returned FLuc inh -7.5%.
CCOC(=O)c1c(C)[nH]c(C(=O)Nc2ccc3c(c2)OCO3)c1C was read as PK Bst inactive and FLuc inh 12.6µM*.
Cc1nc2ccccc2c(=O)n1/N=C/c1cn(-c2ccccc2)nc1-c1cccs1 was read as FLuc inh 3.16µM*.
For c1ncc(-c2ccoc2)c(NC2CC2)n1 the results were FLuc inh -0.5%[2.29 µM].
Screening Cc1cc(C)c2c(N)c(C(=O)Nc3nccs3)sc2n1 returned FLuc inh 0.501µM*.
For C#C[C@]1(O)CC[C@H]2[C@H]3CCC4=Cc5oncc5C[C@]4(C)[C@@H]3CC[C@]21C the results were FLuc inh -1.0%.
`Cc1ccc(S(=O)(=O)n2c3ccccc3c3nnc(C(=O)c4ccccc4)nc32)cc1` gave FLuc inh -1.5%[11.4 µM].
Screening O=C(O)c1cc(=O)[nH]c(SCc2ccccc2)n1 returned FLuc inh 0.9%[11.4 µM].
COc1cc(C(=O)Nc2ccc3c(c2)OCCO3)c(-n2cnnn2)cc1OC was read as PK Bst >57 and FLuc inh 2.7%.
C/C(=C\C(=O)c1ccc(C)o1)Nc1ccc2c(c1)OCO2 was read as FLuc inh -15.4%.
Screening Cc1ccc(S(=O)(=O)N[C@H]2COC(=O)[C@H](C)COC(=O)[C@H](C)NC(=O)C/C=C\[C@H]2C)cc1 returned FLuc inh 0.4%[11.4 µM].
Cc1cc(C(=O)CN2C(=O)c3ccccc3C2=O)c(C)n1Cc1cccs1 was read as PK Bst 11.3* and FLuc inh 7.94µM*.
COc1cccc(C=Nc2ccc3c(c2)OCCO3)c1O was read as PK Bst inconclusive and FLuc inh 3.98µM*.
For Cc1nn(-c2ccccn2)c2c1-c1nc(N)ncc1CC2 the results were PK Bst inconclusive and FLuc inh 10µM*.
Screening O=C(NC1=NCCS1)c1ccncc1 returned PK Bst >57 and FLuc inh 0.6%.
`COc1cccc(-c2noc(-c3cccnc3)n2)c1` gave FLuc inh 12.6µM*.
Screening CCCC(=O)Nc1cccc(NC(=O)c2ccc3c(c2)OCO3)c1 returned PK Bst >57 and FLuc inh -28.2%.
Screening COCC(C)Nc1ncnc2c1cnn2-c1ccc(Cl)cc1 (stereo not given) returned PK Bst 11.3* and FLuc inh 7.94µM*.
Screening N#CC(C#N)=c1ccc2c(c1)N1C3=C(CCCC3)CC3CCCCC31N=2 (stereo not given) returned FLuc inh -0.7%.
Screening CC(C)OC(=O)C[C@H](NC(=O)OC(C)(C)C)c1ccccc1 returned FLuc inh 0.5%[11.4 µM].
Screening CC(C)CN1C(=O)c2ccc(C(=O)Nc3nccs3)cc2C1=O returned FLuc inh 12.6µM*.
O=C(COC(=O)c1cccnc1)Nc1cccc(Cl)c1 was read as PK Bst >57 and FLuc inh -2.6%.
COc1ccc(-c2nc3cnc(Nc4cccc(OC)c4)nc3n(C)c2=O)cc1 was read as FLuc inh -2.3%[11.4 µM].
For C[C@@]12C(=O)OC(=O)[C@]1(C)[C@H]1CC[C@@H]2O1 the results were FLuc inh 1.0%[25.5 µM].
Screening O=C(O)/C(=C\c1ccncc1)c1cccc2ccccc12 returned FLuc inh 2.1%[11.4 µM].
`COc1ccc(CNc2ncnc3ccc(-c4ccccc4OC)cc23)c(OC)c1` gave FLuc inh 0.3%[2.29 µM].
Cc1ccc(N=Nc2c(O)c3ccccc3[nH]c2=O)c(S(=O)(=O)N(C)C)c1 was read as FLuc inh 3.16µM*.
O=C(c1ccc2c(c1)OCCCO2)c1cccs1 was read as FLuc inh 12.6µM*.
For CCCN1Cc2cccc(C(=O)Nc3ccc4c(c3)OCO4)c2C1=O the results were FLuc inh -2.2%.
For COc1ccc(NC(=O)Nc2cccs2)cc1OC the results were PK Bst inactive and FLuc inh 25.1µM*.
O=c1oc2ccccc2n1CCn1c2ccccc2c2nc3ccccc3nc21 was read as PK Bst >57 and FLuc inh -0.4%.
For C[C@@H]1Cc2ccccc2N1NC(=O)c1ccc(Cl)c(S(N)=O)c1 (stereo not given in full) the results were FLuc inh 4.3%[25.5 µM].
Screening COc1cccc(N=Cc2ccc(O)cc2O)c1 returned FLuc inh -2.0%.
For CC(=O)c1cc2c(cc1NC(=O)Nc1cccc(Cl)c1)OCCO2 the results were PK Bst >57 and FLuc inh -5.1%.
